Source: PubChem BioAssay (Tox21)
Inconclusive results are not listed. A call without a number means that no potency is given here. The source made the active and inactive calls. Calls follow the shape of the full dose curve.

experiment: p53 small molecule agonists, cell-based qHTS assay with rat liver microsomes: qHTS cell viability counter screen (AID 1963580); conditions: p53RE-bla HCT-116 + rat microsomes, ATP viability, 16 h; series mostly up to 66 µM; also: nearly all actives have a fitted effect of over 45% in size
Description: National Center for Advancing Translational Sciences [NCATS]
Division of Preclinical Innovation [DPI]
U.S. Environmental Protection Agency [EPA]
National Institutes of Environmental Health Sciences [NIEHS]
National Toxicology Program [NTP]
U.S. Food and Drug Administration [FDA]
p53, a tumor suppressor protein, is activated following cellular insult, including DNA damage and other cellular stresses. The activation of p53 regulates cell fate by inducing DNA repair, cell cycle arrest, apoptosis, or cellular senescence. The activation of p53, therefore, is a good indicator of DNA damage and other cellular stresses. The CellSensor p53RE-bla HCT-116 cell line contains a stably integrated beta-lactamase reporter gene under control of the p53 response elements. The activation of the reporter gene under culture conditions can be detected by fluorescence intensity. This cell line was used to screen the Tox21 10K compound library in the condition of presence of rat liver microsomes and to identify agonists that activate the p53 signaling pathway after in vitro metabolic activation (Ooka et al., Archive of Toxicology 96:1975-1987, 2022). The cytotoxicity of the Tox21 compound library against the p53 RE-bla HCT-116 cell line was tested in parallel by measuring the intra cellular ATP content in the same wells.
Tox21 Assay Protocol Summary:
The p53RE-bla cells were dispensed at 4,000cells/3ul/well in 1536-well black-clear bottom plates. After the assay plates were incubated at 37 C, 5% CO2 incubator for 5 hours, 23 nL of compounds dissolved in DMSO, positive controls or DMSO only was transferred to the assay plate. Following compound addition, 3 uL of rat liver microsomes (Molecular Toxicology, Boone, NC) at final concentration of 0.5 mg/mL and 1uL of B-Nicotinamide adenine dinucleotide 2'-phosphate (NADPH) at final concentration of 0.5 mg/mL were transferred to the assay plate. The plates were incubated at 37 C for 16 hours. 1 uL of LiveBLAzer detection mixture was added to each well and the plates were incubated at room temperature in the dark for 2 h. Fluorescence intensity at 460 and 530 nm emission and 405 nm excitation were measured by an Envision plate reader. For cell viability readout that measures cytotoxicity, 4 ul/well of CellTiter-Glo reagent was added into the assay plates using a Flying Reagent Dispenser. After 30 min incubation at room temperature, the luminescence intensity in the plates was measured using a ViewLux plate reader.

SMILES	Potency
CC(Br)C(=O)O (stereo not given)	inactive
O=P(Oc1ccccc1)(Oc1ccccc1)Oc1ccccc1	inactive
Fc1cc(Br)ccc1CBr	inactive
CCCCCCCCCCCCCl	inactive
O=NN(c1ccccc1)c1ccccc1	inactive
OCCCl	inactive
O=C(O)C(Cl)Cl	inactive
O=[N+]([O-])c1cccc(O)c1	inactive
CC(C)NC(C)C	inactive
CCC(=O)c1ccccc1	inactive
CCOC(=O)C1(c2ccccc2)CCN(CCC(C#N)(c2ccccc2)c2ccccc2)CC1	inactive
N[C@@H](Cc1ccc(N(CCCl)CCCl)cc1)C(=O)O	inactive
C[C@H]1O[C@H](OC2[C@@H](O)[C@@H](O)C(O)[C@H](O)[C@H]2O)[C@@H](N)C[C@@H]1N=C(N)C(=O)O (stereo not given in full)	inactive
O=NN1CCCCCCC1	inactive
CC1(C)Cc2cccc(O)c2O1	inactive
CCCCOC(=O)c1ccccc1C(=O)O	inactive
O=C(O)c1ccccn1	inactive
CC(C)C#N	inactive
CC(C)OS(C)(=O)=O	inactive
CC(Oc1ccc(Cl)cc1Cl)C(=O)O (stereo not given)	inactive

SMILES	Potency
CCNc1nc(NC(C)C)nc(SC)n1	inactive
CCOP(=S)(OCC)SCSc1cc(Cl)ccc1Cl	inactive
BrCC(Br)c1ccccc1 (stereo not given)	inactive
CCCCN(CCCCO)N=O	inactive
Cc1cccc(N)c1N	inactive
C=CCc1ccc2c(c1)OCO2	inactive
COC(=O)c1ccccc1N	inactive
O=c1[nH]c2ccccc2c(=O)o1	inactive
ClCCOCCCl	inactive
CCN(CC)Cc1nccn1-c1ccc([N+](=O)[O-])cc1C(=O)c1ccccc1Cl	inactive
Clc1ccc(C(c2ccccc2Cl)C(Cl)(Cl)Cl)cc1 (stereo not given)	inactive
O=C(O)C(Cl)(Cl)Cl	inactive
CCCCc1c(C)nc(NCC)[nH]c1=O	inactive
c1ccc2c(c1)Oc1ccccc1O2	inactive
O=C1C(Cl)=C(Cl)C(=O)c2ccccc21	inactive
CCOP(=S)(OCC)SCSC(C)(C)C	inactive
N#CC1(N=NC2(C#N)CCCCC2)CCCCC1	inactive
CCn1cc[n+](C)c1	inactive
CC(c1ccc(O)cc1)c1ccc(O)cc1	inactive
C[N+](C)(C)Cc1ccccc1	inactive
